An excerpt weighted towards active compounds, which were near 19% of everything screened.
DT40 TDP1 no CPT: qHTS for Inhibitors of human tyrosyl-DNA phosphodiesterase 1 (TDP1): qHTS in cells in absence of CPT; DT40 Tdp1-/- hTDP1 cells, no CPT, ATP luminescence, 48 h; Potency, µM (top dose mostly 46.2 µM), hits mostly inhibitors; actives 15% (n = 420,000); AID 686978, 2013; note: nearly all actives have a fitted effect of over 55% in size
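Seeded 400 DT40-hTDP1 cells/well (vehicle DMSO, no 20 nM CPT); pinned compounds; ≥48 hr at 37 °C; CellTiter-Glo luminescence as viability measure.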
IL-1B inflam inh: qHTS for Inhibitors of Inflammasome Signaling: IL-1-beta AlphaLISA Primary Screen; THP-1 LPS/ATP IL-1B secretion, AlphaLISA, 16 h; stronger effect = lower value; activity change, % at 57.5 µM; actives 4.7% (n = 360,000); AID 743279, 2014; in the data active = activity change below about -50%; inconclusive = mostly about -30% to -49%
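THP-1 cells pretreated 1 hr with compounds (up to 57.5 uM final), then stimulated with LPS (250 ng/mL final) plus ATP (1.25 mM final); secreted IL-1B measured by AlphaLISA after 16 hr, decreased signal indicating inhibition.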
TDP1 cell CPT: qHTS for Inhibitors of human tyrosyl-DNA phosphodiesterase 1 (TDP1): qHTS in cells in presence of CPT; chicken DT40 Tdp1-/-;hTDP1 cells + 20 nM CPT, ATP luminescence, 48 h; Potency, µM (highest dose often 46.2 µM), actives largely listed as inhibitors; actives 12% (n = 420,000); note: nearly all actives have a fitted effect of over 55% in size
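Cell growth measured by CellTiter-Glo luminescence after a minimum 48 h, 37 C compound exposure with 20 nM CPT in Tdp1-knockout DT40 cells stably expressing hTDP1, seeded 400/well; qHTS titration format.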
ELG1 repair inh: qHTS screen for small molecules that inhibit ELG1-dependent DNA repair in human embryonic kidney (HEK293T) cells expressing luciferase-tagged ELG1; HEK293T ELG1-luciferase reporter, luminescence, 16 h; DNA damage induced by 5-fluorouridine; actives 2.3% (n = 330,000); Potency, µM (top dose mostly 46.1 µM), hits mostly inhibitors; note: nearly all actives have a fitted effect of over 55% in size
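Quantitative HTS, concentration-response format. 2,000 cells/well co-treated with 5-fluorouridine and compound, 16 hr in 5% CO2 at 37 °C; ONE-Glo luminescence read after 30 min.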
HT1080 IDH1KD tx: qHTS for induction of synthetic lethality in tumor cells producing 2HG: qHTS for the HT-1080-IDH1KD cell line | HT-1080 IDH1 knockdown viability, ATP luminescence, 48 h | Potency, µM (titrated, usually from 46.1 µM), hits mostly cytotoxic | actives 2% (n = 360,000)
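Viability of IDH1-knockdown HT-1080 fibrosarcoma cells was assessed by CellTiter-Glo after 48 h at 37 °C with titrated compound; concentration-effect curves were classified by fit quality and response size.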
HT1080NT lethal: qHTS for induction of synthetic lethality in tumor cells producing 2HG: qHTS for the HT-1080-NT fibrosarcoma cell line; AID 686970, 2013; actives 1.6% (n = 360,000); HT-1080-NT fibrosarcoma viability, CellTiter-Glo ATP luminescence, 48 h; Potency, µM (series often up to 46.1 µM), actives largely listed as cytotoxic;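 note: NT is the 2HG producing partner of a matched IDH1 knockdown line; nearly all actives have a fitted effect of over 55% in size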
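Toxicity toward the 2HG-producing NT line was scored as %Activity, normalised to DMSO and no-cell wells, from CellTiter-Glo luminescence after 48 hours' treatment.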
Numbers stand for hits. Unless noted, calls come from the whole dose curve; as a rule, active = well fitted curve in the direction sought with a large enough effect; inconclusive = small, poorly fitted or top-dose-only effect, or another doubt; inactive = no such curve, though single readings can be large; an effect the other way counts as inactive or inconclusive.

`CCCCCn1c(C(Cc2ccccc2)NC(C)=O)nc2ccccc21` (stereo unspecified) gave DT40 TDP1 no CPT 26µM, IL-1B inflam inh inactive, TDP1 cell CPT inconclusive, ELG1 repair inh inactive, HT1080 IDH1KD tx inactive and HT1080NT lethal inactive.
For COCCN1C=C(C(=O)OC)C(c2ccccc2C(F)(F)F)C(C(=O)OC)=C1 the results were DT40 TDP1 no CPT inconclusive, IL-1B inflam inh inactive, TDP1 cell CPT inconclusive, ELG1 repair inh inactive, HT1080 IDH1KD tx inactive and HT1080NT lethal inactive.
`CC[C@]1(O)C[C@@H]2CN(CCc3c([nH]c4ccccc34)[C@](C(=O)OC)(c3cc4c(cc3OC)N(C)[C@H]3[C@](O)(C(=O)OC)[C@@H](C(=O)OC)[C@@]5(CC)C=CCN6CC[C@@]43[C@@H]65)C2)C1` gave DT40 TDP1 no CPT 0.11µM and TDP1 cell CPT 0.084µM.
CCn1c(=NC(=O)c2ccc(S(=O)(=O)N3CCCC3)cc2)sc2cc(Br)ccc21 was read as DT40 TDP1 no CPT inactive and TDP1 cell CPT inconclusive.
Screening COc1ccc(C)cc1NC(=O)Cn1c(=O)oc2ccccc21 returned DT40 TDP1 no CPT 2.1µM, IL-1B inflam inh inactive, TDP1 cell CPT 9.2µM, ELG1 repair inh inactive, HT1080 IDH1KD tx inactive and HT1080NT lethal inactive.
O=c1[nH]c(=O)n(C2OC(CO)C(O)C2O)cc1F (stereo unspecified) was read as DT40 TDP1 no CPT 0.037µM, IL-1B inflam inh inactive, TDP1 cell CPT 0.15µM, HT1080 IDH1KD tx 0.92µM and HT1080NT lethal 10µM.
For Cn1nc(C(F)(F)F)c(-c2ccc(Br)cc2)c1NC(=O)c1ccco1 the results were DT40 TDP1 no CPT inconclusive, IL-1B inflam inh inactive, TDP1 cell CPT inconclusive, ELG1 repair inh inactive, HT1080 IDH1KD tx inactive and HT1080NT lethal inconclusive.
Screening COc1cccc(Cn2c(=O)c(-c3ccc(Cl)cc3)nc3cnc(N4CCNCC4)nc32)c1 returned DT40 TDP1 no CPT 5.8µM and TDP1 cell CPT 5.8µM.
Screening COc1ccc(CNC(=O)C2CCN(C(=O)c3ccc(F)cc3)CC2)cc1OC returned DT40 TDP1 no CPT inactive, IL-1B inflam inh inactive, TDP1 cell CPT inactive, ELG1 repair inh inactive, HT1080 IDH1KD tx inactive and HT1080NT lethal inactive.
O=C(COC(=O)CSc1ccc([N+](=O)[O-])cc1)NCCC1=CCCCC1 was read as DT40 TDP1 no CPT inactive, IL-1B inflam inh inactive, TDP1 cell CPT inactive, ELG1 repair inh inactive, HT1080 IDH1KD tx inactive and HT1080NT lethal inactive.
N#C/C(=C/c1ccc(Sc2nc3ccccc3[nH]2)o1)c1cccc(F)c1 was read as DT40 TDP1 no CPT inconclusive, IL-1B inflam inh -94, TDP1 cell CPT 21µM, ELG1 repair inh 18µM, HT1080 IDH1KD tx inconclusive and HT1080NT lethal inconclusive.
For CCc1nc2c(OCc3ccc(F)cc3)cccn2c1N(C)C(=O)c1ccncc1 the results were DT40 TDP1 no CPT inactive, IL-1B inflam inh inactive, TDP1 cell CPT inactive, HT1080 IDH1KD tx inactive and HT1080NT lethal inactive.
CCC(=O)N1c2ccccc2CC1C(=O)NCCCN1CCN(c2cc(C)ccc2C)CC1 (stereo unspecified) was read as DT40 TDP1 no CPT inconclusive and TDP1 cell CPT 21µM.
For CC/C(=N/NC(=O)c1ccccc1O)c1c(C)[nH]n(-c2ccccc2)c1=O the results were DT40 TDP1 no CPT 1.8µM, IL-1B inflam inh inactive, TDP1 cell CPT 2.1µM, HT1080 IDH1KD tx 26µM and HT1080NT lethal inconclusive.
COc1cccc(-n2ccnc2SCC(=O)Nc2nc3ccc(C)cc3s2)c1 was read as DT40 TDP1 no CPT inactive and TDP1 cell CPT inactive.
